# High-throughput results: PubChem BioAssay, National Center for Advancing Translational Sciences (NCATS)
# KAT2A inh = qHTS Assay for Inhibitors of GCN5L2 | Histone acetyltransferase KAT2A (Homo sapiens), Q92830 | GCN5L2 HAT assay, ThioGlo1 CoA-SH fluorescence | Potency, µM (top dose mostly 58.9 µM), without a hit: top-dose activity change, negative = inhibition, actives largely listed as inhibitors | 390,000 compounds, 0.21% hits | AID 504327, 2011
#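 Free CoA generated was detected with ThioGlo1 (50uM) fluorescence at Ex340nm/Em540nm, read immediately and after 20 min at room temperature. Enzyme, 20 nM in HEPES pH 7.5 buffer, saw compounds 15 min before adding 75uM H3(1-25) peptide and 70uM acetyl-CoA.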
# VDR inh = Inhibitors of the vitamin D receptor (VDR): qHTS. Vitamin D3 receptor (Homo sapiens), P11473. VDR-SRC2-3 peptide fluorescence polarization, 2 h. Potency, µM, for inactives: max response, negative = inhibition, most hits filed as inhibitors. 400,000 compounds, 0.93% hits. AID 504847, 2011
#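 Fluorescence polarization assay measuring small-molecule disruption of VDR binding to the coregulator peptide SRC2-3. Compounds were pin-transferred (23 nl) into the reagent mix and incubated 2 h at room temperature before reading.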
# TDP1 inh = qHTS Assay for Inhibitors of Tyrosyl-DNA Phosphodiesterase (TDP1). recombinant TDP1, AlphaScreen DNA substrate cleavage. Potency, µM (doses to about 130 µM), for inactives: at the top dose activity change, negative = inhibition, hits mostly inhibitors. 350,000 compounds, 0.28% hits; note: nearly all actives have a fitted effect of over 40% in size
#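 Compounds were preincubated with Tdp1 (1 nM final) for 15 min at room temperature before substrate (15 nM final) started a 5 min reaction; beads (10 ug/ml final) were then added for 10 min before AlphaScreen detection.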
# DT40 TDP1 CPT = qHTS for Inhibitors of human tyrosyl-DNA phosphodiesterase 1 (TDP1): qHTS in cells in presence of CPT; AID 686979, 2013; 420,000 compounds, 12% hits; Potency, µM (doses to about 46.2 µM), for inactives: at the highest dose activity change, negative = growth inhibition, actives largely listed as inhibitors; chicken DT40 Tdp1-/-;hTDP1 cells + 20 nM CPT, ATP luminescence, 48 h; note: nearly all actives have a fitted effect of over 55% in size
#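 Cell growth measured by CellTiter-Glo luminescence after a minimum 48 h, 37 C compound exposure with 20 nM CPT in Tdp1-knockout DT40 cells stably expressing hTDP1, seeded 400/well; qHTS titration format.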
# PLK1 PBD block = qHTS for Inhibitors of PLK1-PDB (polo-like kinase 1 - polo-box domain): Primary Screen. Serine/threonine-protein kinase PLK1 (Homo sapiens), P53350. Plk1 PBD binding of FITC phosphopeptide, fluorescence polarization. Potency, µM, for inactives: max response, negative = inhibition, usual class: inhibitors. 360,000 compounds, 2.8% hits. AID 720504, 2013; note: series mostly up to about 57 µM; nearly all actives have a fitted effect of over 65% in size
# Target sequence (P53350 whole entry, looked up, the tested form may be a part): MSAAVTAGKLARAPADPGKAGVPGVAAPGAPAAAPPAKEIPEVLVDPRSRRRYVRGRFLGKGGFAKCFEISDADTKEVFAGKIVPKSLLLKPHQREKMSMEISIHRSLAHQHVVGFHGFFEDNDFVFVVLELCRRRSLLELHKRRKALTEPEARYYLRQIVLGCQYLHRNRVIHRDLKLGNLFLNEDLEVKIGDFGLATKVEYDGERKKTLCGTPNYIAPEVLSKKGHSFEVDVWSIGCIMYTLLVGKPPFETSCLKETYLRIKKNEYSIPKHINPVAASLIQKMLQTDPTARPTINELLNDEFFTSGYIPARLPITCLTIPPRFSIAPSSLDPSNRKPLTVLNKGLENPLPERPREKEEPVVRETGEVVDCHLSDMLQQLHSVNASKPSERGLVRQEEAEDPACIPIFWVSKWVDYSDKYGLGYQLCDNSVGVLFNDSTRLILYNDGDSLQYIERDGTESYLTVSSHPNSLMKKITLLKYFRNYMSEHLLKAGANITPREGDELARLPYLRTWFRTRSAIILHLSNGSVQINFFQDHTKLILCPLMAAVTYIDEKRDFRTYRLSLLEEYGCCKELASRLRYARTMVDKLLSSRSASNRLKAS
# DT40 TDP1 no CPT = qHTS for Inhibitors of human tyrosyl-DNA phosphodiesterase 1 (TDP1): qHTS in cells in absence of CPT; AID 686978, 2013; DT40 Tdp1-/- hTDP1 cells, no CPT, ATP luminescence, 48 h; Potency, µM (series often up to 46.2 µM), for inactives: at the highest dose activity change, negative = growth inhibition, hits mostly inhibitors; 420,000 compounds, 15% hits; note: nearly all actives have a fitted effect of over 55% in size
#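 Growth of hTDP1-complemented DT40 Tdp1-knockout cells is measured by ATP luminescence after at least 48 hr compound exposure at 37 °C, with DMSO substituting for the 20 nM CPT used in the parallel screen.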
# Active calls of the source: *; ? = inconclusive; nt = no result given; ! = not active in a repeat; [ ] = dose if it differs, or a comment. Only some compounds are listed: those with a hit (about 18% of all), similar ones and a draw of the others. Calls come from the whole dose curve; as a rule, active = well fitted curve in the direction sought with a large enough effect; inconclusive = small, poorly fitted or top-dose-only effect, or another doubt; inactive = no such curve, though single readings can be large; an effect the other way counts as inactive or inconclusive. % is set by controls: 0 for no effect and ±100 for the full control effect; potency is the fitted concentration of half-maximal effect.
SMILES,KAT2A inh,VDR inh,TDP1 inh,DT40 TDP1 CPT,PLK1 PBD block,DT40 TDP1 no CPT
CCOC(=O)c1cccc(Nc2ccc3cc(S(=O)(=O)N4CCCCC4)ccc3n2)c1,-18%,16%,-8%,23µM*,nt,21µM*
Cn1c(=O)c2sccc2n(Cc2cccc(Br)c2)c1=O,-25%,10%,nt,12µM*,-5%,?
C[N+]1(C)CCN(CC(O)(c2ccccc2)C2CCCCC2)CC1 (stereo not given),nt,nt,nt,2%,nt,-15%
COc1ccc(OC)c(NC(=O)COc2coc(CN3CCc4ccccc43)cc2=O)c1,-13%,18%,0%,?,-5%,16µM*
CCC(=O)Nc1nc2ccc(NC(=O)c3cc(OC)c(OC)c(OC)c3)cc2s1,-7%,5%,6%,?,-7%,21µM*
COc1ccccc1N1CCN(S(=O)(=O)c2c(C)sc3ncn(CC(=O)N(C)c4ccc(C(C)C)cc4)c(=O)c23)CC1,-15%,-22%,6%,13µM*,nt,?
CCn1c(=O)c2sccc2n2c(CCCC(=O)Nc3ccc(Oc4ccccc4)cc3)nnc12,-16%,5%,8%,?,nt,15µM*
CN(C)c1ccc(/C=C/c2c[n+](C)cc3ccccc23)cc1,nt,nt,nt,0.35µM*,nt,0.28µM*
CCCCCCCCCCCC(=O)N1CC(=O)NC(=O)C1,1%,-1%,1%,2%,-9%,-15%
Cc1ccc(NC(=O)/C(C#N)=C/c2ccc(C)s2)c(C)c1,-2%,2%,-9%,1%,14%,-22%
O=[N+]([O-])/C(C(Cl)=C(Cl)Cl)=C(/NC1CC1)Sc1ccccc1,-7%,?,5%,?,?,23µM*
CCN(CC)c1ccc2cc(-c3nc4ccccc4n3C)c(=O)oc2c1,-13%,?,-4%,0.65µM*,-2%,1.2µM*
CN(Cc1cccnc1)C(=O)c1cc(COc2ccc3c(c2)CCCC3)on1,?,-18%,2%[56.1 µM],?,1%,?
COc1ccc(S(=O)(=O)Nc2ccccc2C(=O)N2CCOCC2)cc1Cl,-10%,16%,3%,1%,2%,16%
O=C1c2ccccc2C(=O)c2c(O)c(O)cc(O)c21,7.9µM*!,50µM*!,?,?,27µM*,?
O=C(/C=C/c1cn(CC(O)CN2CCCCC2)c2ccccc12)c1cccs1 (stereo not given),-7%,1%,1%,?,8%,16µM*
COc1ccc(O)c(C(=O)CC(=O)c2cccnc2)c1,nt,12%,nt,?,3%,?
CC(C(=O)N1c2ccccc2Sc2ccccc21)n1nnc(-c2cccs2)n1 (stereo not given),-20%,-1%,7%,-9%,0%,-1%
CC1(C)CC(=O)c2cc(-c3nc(-c4ccc(Cl)cc4)cs3)c(=O)n(-c3cccc(F)c3)c2C1,-8%,-18%,-1%,?,nt,?
Clc1ccc(-c2nc3c4ccccc4ccn3c2CC2CCCCC2)cc1,nt,nt,nt,-23%,7%,-27%
COc1ccc(C(N)c2csc(Nc3ncccn3)n2)cc1 (stereo not given),nt,nt,nt,?,3%,?
CCN(C(=O)CN1C(=O)c2ccccc2S1(=O)=O)C1CCCCC1,0%,-16%,2%,4%,1%,-2%
O=C(Nc1nc(-c2ccccc2)cs1)c1ccc(N2CCOCC2)c([N+](=O)[O-])c1,-2%,-12%,5%,15µM*,3%,8.2µM*
Cc1ccc(CN(C(=O)COc2ccc(Cl)c(C)c2)c2ccccn2)o1,-13%,5%,-2%,?,nt,15µM*
COc1cccc(-c2nccc(NCc3ccccc3)n2)c1,-25%,-21%,nt,?,nt,?
SMILES,KAT2A inh,VDR inh,TDP1 inh,DT40 TDP1 CPT,PLK1 PBD block,DT40 TDP1 no CPT
Cc1ccc(S(=O)(=O)N(CC(=O)Nc2ccc3c(c2)OCO3)c2ccc(C)c(Cl)c2)cc1,-12%,4%,-11%[12.3 µM],16µM*,nt,?
O=C(c1ccco1)N1CCC2(CCCN(Cc3ccncc3)C2)CC1,8%,?,nt,4%,nt,-23%
N#Cc1nc(N)nc(N2CCCCC2)n1,nt,-12%,0%,?,nt,?
COc1ccc(OCc2ccc(-c3nc(C#N)c(N4CCCCC4)o3)o2)cc1,4%,1%,1%,1%,nt,?
O=C(Cc1ccc2cccnc2c1)c1ccc(O)cc1O,-1%,12%,6%,-13%,-1%,-16%
COCCNc1ncnc2c1[nH]c1ccccc12,-7%,7%,4%,?,-5%,12µM*
COc1ccc(OC)c(CNS(=O)(=O)c2c(C(=O)N3CCCCCC3)c(C)n(C)c2C)c1,0%,9%,5%,?,nt,?
COc1ccccc1-c1ccnc2c(-c3ccc(Br)cc3)c(C)nn12,-1%,-6%,-1%,-18%,nt,-23%
Cc1cc(=O)[nH]c2nnc(SCc3c(F)cccc3Cl)n12,-1%,1%,0%,-32%,nt,-5%
Cc1ccc(C2CC(=O)Nc3cc4c(cc32)OCCO4)cc1Br (stereo not given),-2%,5%,5%,18µM*,nt,16µM*
CCCCCCCCN1C(=O)[C@H](CC(=O)N2CCN(C(=O)C3CC3)CC2)C[C@@]2(C(=O)OC)CC(C)(C)CC=C12,nt,nt,nt,15µM*,-19%,15µM*
CCOC(=O)N1CCN(C(=O)c2oc3ccc(S(=O)(=O)N4CCCCCC4)cc3c2C)CC1,-26%,-25%,8%,15µM*,-7%,13µM*
COc1ccc(CC(N)c2csc(Nc3ccc(C(C)=O)cc3)n2)cc1 (stereo not given),nt,nt,nt,26µM*,1%,21µM*
COc1ccc(CCNC(=O)CNCC(c2ccccc2)N(C)C)cc1OC (stereo not given),-3%,-8%,nt,5%,-12%,-11%
Cc1ccc(C)c(N2CCN(C(c3ccccc3)c3nnnn3C(C)(C)C)CC2)c1 (stereo not given),nt,nt,nt,-80%,-15%,18µM*
CCn1c(SCC(=O)NNC(=O)c2ccc(OC)cc2)nnc1C1CC1,-3%,4%,10%,-9%,3%,-26%
CC1=NN(c2nc(N)nc(/C(C#N)=C/c3ccc([N+](=O)[O-])o3)n2)C(C)(C)C1,nt,-17%,nt,0.58µM*,-22%,0.46µM*
